“And” between values parts separate entries of the source, which are not always exact repeats. Equal entries are not always repeated. Inconclusive results are not listed. Where a call stands in place of a potency, no number is given. More than one record can exist for a structure, and the calls need not agree. The source made the active and inactive calls. Unless noted, calls come from the whole dose curve; as a rule, active = well fitted curve in the direction sought with a large enough effect in the repeat runs; inconclusive = weak or mixed curves; inactive = no such curve, though single readings can be large; an effect the other way counts as inactive or inconclusive.
Experiments:
[1] = qHTS assay to identify aromatase inhibitors - cell viability counter screen (AID 743084);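 note: cells stimulated with testosterone during compound exposure; nearly all actives have a fitted effect of over 55% in size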; note: potency is the fitted concentration of half-maximal effect
[2] = qHTS assay to identify small molecule that activate the aryl hydrocarbon receptor (AhR) signaling pathway - cell viability counter screen (AID 743086); note: nearly all actives have a fitted effect of over 45% in size; note: potency is the fitted concentration of half-maximal effect
Method in brief: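 HepG2-AhR-luc (HG2L7.5c1) cells, 4000/well, treated 24 h at 37 C with compound; viability measured as CellTiter-Fluor fluorescence after 30 min in the same wells as the luciferase read.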

[3] = target: Peroxisome proliferator-activated receptor gamma (Homo sapiens) (UniProt P37231); experiment: qHTS assay to identify small molecule agonists of the peroxisome proliferator-activated receptor gamma (PPARg) signaling pathway (AID 743094; active = well fitted activation curve with a large enough effect in the signal ratio in the repeat runs, not every such curve was filed as active; the % refers to the signal ratio)
Peroxisome proliferator-activated receptor gamma (Homo sapiens), sequence (P37231 whole entry, looked up): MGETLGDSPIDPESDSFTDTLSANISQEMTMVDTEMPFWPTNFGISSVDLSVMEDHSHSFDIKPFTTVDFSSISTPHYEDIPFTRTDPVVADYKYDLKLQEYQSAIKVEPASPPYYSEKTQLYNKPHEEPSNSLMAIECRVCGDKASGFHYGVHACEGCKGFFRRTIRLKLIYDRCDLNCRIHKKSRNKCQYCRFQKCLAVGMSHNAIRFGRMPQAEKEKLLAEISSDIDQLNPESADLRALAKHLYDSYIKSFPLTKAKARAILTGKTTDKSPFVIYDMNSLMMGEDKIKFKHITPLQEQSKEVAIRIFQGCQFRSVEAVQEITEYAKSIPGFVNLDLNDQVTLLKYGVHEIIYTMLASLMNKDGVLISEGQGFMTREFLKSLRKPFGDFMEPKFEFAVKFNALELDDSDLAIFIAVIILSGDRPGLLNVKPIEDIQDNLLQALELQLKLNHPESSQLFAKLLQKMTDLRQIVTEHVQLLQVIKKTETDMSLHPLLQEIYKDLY
Method in brief: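 Compounds dissolved in DMSO were added to PPARg UAS-bla HEK293H cells for 17 h at 37C, and reporter expression was quantified by fluorescence intensity after 1 h with LiveBLAzer B/G FRET substrate.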

[4] = qHTS assay to identify small molecule antagonists of the peroxisome proliferator-activated receptor gamma (PPARg) signaling pathway - cell viability counter screen (AID 743194); conditions: Potency: co-treated with 50 nM rosiglitazone; note: nearly all actives have a fitted effect of over 55% in size
Method in brief: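 Cytotoxicity counter screen in PPARg-bla HEK293H cells, same wells as reporter assay. Compounds plus 50 nM rosiglitazone (final) for 17 h at 37 C, then viability read by CellTiter-Glo luminescence.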

[5] = qHTS assay for small molecule agonists of the antioxidant response element (ARE) signaling pathway (AID 743202; active = well fitted activation curve with a large enough effect in the signal ratio in the repeat runs, not every such curve was filed as active; the % refers to the signal ratio)
Method in brief: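 Agonist mode reporter screen: HepG2 cells with ARE-controlled beta-lactamase are incubated with test compounds for 16 h at 37 C, and beta-lactamase activity is measured as fluorescence of cleaved B/G FRET substrate.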

[6] = qHTS assay for small molecule agonists of the antioxidant response element (ARE) signaling pathway - cell viability counter screen (AID 743203; calls by dose curve; note: nearly all actives have a fitted effect of over 55% in size; note: potency is the fitted concentration of half-maximal effect)
Method in brief: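 Following 16 hrs of compound treatment at 37C, HepG2 cells with an ARE-controlled beta-lactamase gene were lysed with CellTiter-Glo. Luminescence was read after 30 min at room temperature.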

[7] = qHTS assay for small molecule activators of the heat shock response signaling pathway - cell viability counter screen (AID 743209); note: nearly all actives have a fitted effect of over 50% in size; note: potency is the fitted concentration of half-maximal effect
Method in brief: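 Readout: CellTiter-Glo luminescence, 30 min at room temperature. System: HSE-bla HeLa cells, 1500/well, plated overnight. Treatment: compounds in DMSO, 5 h at 37 C.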

[8] = qHTS assay to identify small molecule agonists of the peroxisome proliferator-activated receptor delta (PPARd) signaling pathway - cell viability counter screen (AID 743211); note: nearly all actives have a fitted effect of over 55% in size; note: potency is the fitted concentration of half-maximal effect
Method in brief: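 Tox21 library compounds, delivered in DMSO, were incubated 17 h with PPARd-bla HEK293H cells; cytotoxicity was taken from CellTiter-Glo luminescence read 30 min after reagent addition.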

[9] = target: Peroxisome proliferator-activated receptor delta (Homo sapiens) (UniProt Q03181); experiment: qHTS assay to identify small molecule agonists of the peroxisome proliferator-activated receptor delta (PPARd) signaling pathway (AID 743212; calls by dose curve)
Peroxisome proliferator-activated receptor delta (Homo sapiens), sequence (Q03181 whole entry, looked up): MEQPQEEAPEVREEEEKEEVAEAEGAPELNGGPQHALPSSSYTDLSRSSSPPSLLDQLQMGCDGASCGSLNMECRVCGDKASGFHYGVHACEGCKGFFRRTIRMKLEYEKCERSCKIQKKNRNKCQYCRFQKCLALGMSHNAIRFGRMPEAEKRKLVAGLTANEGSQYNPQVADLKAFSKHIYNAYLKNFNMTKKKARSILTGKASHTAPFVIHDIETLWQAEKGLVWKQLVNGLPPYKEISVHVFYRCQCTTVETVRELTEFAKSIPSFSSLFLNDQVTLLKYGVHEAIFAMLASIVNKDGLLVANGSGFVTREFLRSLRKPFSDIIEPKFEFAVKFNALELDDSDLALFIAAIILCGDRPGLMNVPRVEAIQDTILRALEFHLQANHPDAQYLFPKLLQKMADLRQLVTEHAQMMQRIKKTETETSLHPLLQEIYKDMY
Method in brief: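 Quantitative high-throughput agonist screen in a HEK293H beta-lactamase reporter line under UAS control. Compounds in DMSO, at 37 C. Fluorescence read after 2 h with FRET substrate at room temperature.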

[10] = qHTS assay to identify small molecule antagonists of the peroxisome proliferator-activated receptor delta (PPARd) signaling pathway - cell viability counter screen (AID 743213); note: nearly all actives have a fitted effect of over 50% in size; note: potency is the fitted concentration of half-maximal effect
Method in brief: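 In this counter screen, HEK293H cells carrying a UAS-beta-lactamase reporter are co-treated with test compounds and 300 nM L165041 (final) for 17 h at 37 C; cell viability is quantified by CellTiter-Glo luminescence.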

[11] = target: Peroxisome proliferator-activated receptor delta (Homo sapiens) (UniProt Q03181); experiment: qHTS assay to identify small molecule antagonists of the peroxisome proliferator-activated receptor delta (PPARd) signaling pathway (AID 743215; active = well fitted inhibition curve with a large enough effect in the signal ratio in the repeat runs, not every such curve was filed as active; the % refers to the signal ratio;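 note: cells stimulated with agonist L165041 at 300 nM final during compound exposure; series mostly up to about 62 µM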)
Method in brief: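 HEK293H UAS-bla, PPARd; agonist L165041 300 nM final with cpd in DMSO; 37 C 17 h; FRET substrate, RT 2 h; fluorescence intensity.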

[12] = target: Bile acid receptor (Homo sapiens) (UniProt Q96RI1); experiment: qHTS assay to identify small molecule antagonists of the farnesoid-X-receptor (FXR) signaling pathway (AID 743217; active = well fitted inhibition curve with a large enough effect in the signal ratio in the repeat runs, not every such curve was filed as active; the % refers to the signal ratio)
Bile acid receptor (Homo sapiens), sequence (Q96RI1 whole entry, looked up): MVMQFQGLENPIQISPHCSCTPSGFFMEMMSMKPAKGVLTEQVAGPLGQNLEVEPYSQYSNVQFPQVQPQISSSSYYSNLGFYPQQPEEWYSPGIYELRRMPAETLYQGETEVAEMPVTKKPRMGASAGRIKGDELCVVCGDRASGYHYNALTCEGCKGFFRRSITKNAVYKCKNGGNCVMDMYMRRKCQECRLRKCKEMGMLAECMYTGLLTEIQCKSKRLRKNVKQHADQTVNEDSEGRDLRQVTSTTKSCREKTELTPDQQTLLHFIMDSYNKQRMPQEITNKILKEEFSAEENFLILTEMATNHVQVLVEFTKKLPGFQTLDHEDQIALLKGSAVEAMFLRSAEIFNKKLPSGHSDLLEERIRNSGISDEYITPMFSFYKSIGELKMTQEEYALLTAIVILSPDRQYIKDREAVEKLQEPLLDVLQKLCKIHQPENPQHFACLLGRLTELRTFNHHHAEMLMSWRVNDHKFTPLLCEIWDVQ
Method in brief: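 GeneBLAzer FXR-UAS-bla HEK 293T, CDCA-stimulated (50 uM final). Compound treatment 16 h, 37 °C. Detection: beta-lactamase cleavage of B/G FRET substrate, fluorescence.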

[13] = qHTS assay to identify small molecule agonists of the farnesoid-X-receptor (FXR) signaling pathway - cell viability counter screen (AID 743218); note: nearly all actives have a fitted effect of over 45% in size; note: potency is the fitted concentration of half-maximal effect
Method in brief: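 Parallel cytotoxicity test: compound-treated (16 h, 37 C) HEK 293T FXR-bla reporter cells were lysed with CellTiter-Glo and luminescence recorded.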

[14] = target: Bile acid receptor (Homo sapiens) (UniProt Q96RI1); experiment: qHTS assay to identify small molecule agonists of the farnesoid-X-receptor (FXR) signaling pathway (AID 743220; active = well fitted activation curve with a large enough effect in the signal ratio in the repeat runs, not every such curve was filed as active; the % refers to the signal ratio)
Method in brief: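 Beta-lactamase reporter under UAS control in GeneBLAzer FXR HEK 293T cells (5000/well) measured with LiveBLAzer FRET substrate after 2 h at room temperature. Compound exposure lasted 16 h at 37C.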

[15] = qHTS assay to identify small molecule antagonists of the farnesoid-X-receptor (FXR) signaling pathway - cell viability counter screen (AID 743221; active = well fitted cell-killing curve with a large enough effect in the repeat runs, not every such curve was filed as active; note: nearly all actives have a fitted effect of over 50% in size; note: potency is the fitted concentration of half-maximal effect)
Method in brief: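 Cytotoxicity is taken from ATP luminescence (CellTiter-Glo, 30 min, room temperature) in FXR-bla HEK 293T cells previously incubated 16 h at 37 C with compound and chenodeoxycholic acid at 50 uM final.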

[16] = target: Vitamin D3 receptor (Homo sapiens) (UniProt P11473); experiment: qHTS assay to identify small molecule agonists of the vitamin D receptor (VDR) signaling pathway (AID 743222; calls by dose curve)
Vitamin D3 receptor (Homo sapiens), sequence (P11473 whole entry, looked up): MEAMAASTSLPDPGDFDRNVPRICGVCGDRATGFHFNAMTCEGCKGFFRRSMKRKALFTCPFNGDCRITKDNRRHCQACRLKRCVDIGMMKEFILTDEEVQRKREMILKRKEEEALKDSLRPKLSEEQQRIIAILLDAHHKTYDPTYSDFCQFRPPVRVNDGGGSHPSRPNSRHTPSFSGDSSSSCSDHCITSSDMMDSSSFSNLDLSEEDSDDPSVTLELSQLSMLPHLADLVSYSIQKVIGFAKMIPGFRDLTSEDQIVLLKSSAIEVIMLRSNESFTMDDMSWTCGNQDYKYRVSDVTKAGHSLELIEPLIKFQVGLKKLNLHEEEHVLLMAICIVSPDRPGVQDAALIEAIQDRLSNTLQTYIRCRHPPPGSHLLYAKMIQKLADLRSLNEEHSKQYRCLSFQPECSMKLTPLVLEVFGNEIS
Method in brief: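 In VDR-bla cells, compound-induced beta-lactamase expression is quantified by FRET substrate fluorescence. Treatment lasts 16 h at 37C; substrate develops 2 h at room temperature.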

[17] = qHTS assay for small molecule activators of the heat shock response signaling pathway (AID 743210; active = well fitted activation curve with a large enough effect in the signal ratio in the repeat runs, with a control signal flat, not every such curve was filed as active; the % refers to the signal ratio;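 note: HeLa cells with beta-lactamase reporter driven by heat shock elements; series mostly up to about 63 µM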)
Method in brief: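 Quantitative high-throughput format using an engineered HeLa line in which heat shock response elements drive beta-lactamase; after 5 h with compound, cells received a B/G FRET substrate and fluorescence was read.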

[18] = target: Vitamin D3 receptor (Homo sapiens) (UniProt P11473); experiment: qHTS assay to identify small molecule antagonists of the vitamin D receptor (VDR) signaling pathway (AID 743223; active = well fitted inhibition curve with a large enough effect in the signal ratio in the repeat runs, not every such curve was filed as active; the % refers to the signal ratio)
Method in brief: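 Quantitative HTS in VDR-bla reporter cells stimulated with 1alpha,25-dihydroxyvitamin D3, 3 nM final. Compound exposure 16 h, 37C, 5% CO2. Read-out: beta-lactamase FRET substrate fluorescence, 2 h RT.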

[19] = target: Peroxisome proliferator-activated receptor gamma (Homo sapiens) (UniProt P37231); experiment: qHTS assay to identify small molecule antagonists of the peroxisome proliferator-activated receptor gamma (PPARg) signaling pathway (AID 743191; calls by dose curve; note: series mostly up to about 63 µM; nearly all actives have a fitted effect of over 30% in size)
Method in brief: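 GeneBLAzer PPARg UAS-bla HEK293H cells, 5 h post-plating, exposed to compounds 17 h at 37C. LiveBLAzer B/G FRET substrate added for 1 h at room temperature; beta-lactamase reporter read by fluorescence intensity.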

[20] = target: Aryl hydrocarbon receptor (Homo sapiens) (UniProt P35869); experiment: qHTS assay to identify small molecule that activate the aryl hydrocarbon receptor (AhR) signaling pathway (AID 743085);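 note: HG2L7.5c1 human HepG2 liver cells with stably integrated DRE-driven firefly reporter; series mostly up to about 70 µM; nearly all actives have a fitted effect of over 15% in size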
Aryl hydrocarbon receptor (Homo sapiens), sequence (P35869 whole entry, looked up): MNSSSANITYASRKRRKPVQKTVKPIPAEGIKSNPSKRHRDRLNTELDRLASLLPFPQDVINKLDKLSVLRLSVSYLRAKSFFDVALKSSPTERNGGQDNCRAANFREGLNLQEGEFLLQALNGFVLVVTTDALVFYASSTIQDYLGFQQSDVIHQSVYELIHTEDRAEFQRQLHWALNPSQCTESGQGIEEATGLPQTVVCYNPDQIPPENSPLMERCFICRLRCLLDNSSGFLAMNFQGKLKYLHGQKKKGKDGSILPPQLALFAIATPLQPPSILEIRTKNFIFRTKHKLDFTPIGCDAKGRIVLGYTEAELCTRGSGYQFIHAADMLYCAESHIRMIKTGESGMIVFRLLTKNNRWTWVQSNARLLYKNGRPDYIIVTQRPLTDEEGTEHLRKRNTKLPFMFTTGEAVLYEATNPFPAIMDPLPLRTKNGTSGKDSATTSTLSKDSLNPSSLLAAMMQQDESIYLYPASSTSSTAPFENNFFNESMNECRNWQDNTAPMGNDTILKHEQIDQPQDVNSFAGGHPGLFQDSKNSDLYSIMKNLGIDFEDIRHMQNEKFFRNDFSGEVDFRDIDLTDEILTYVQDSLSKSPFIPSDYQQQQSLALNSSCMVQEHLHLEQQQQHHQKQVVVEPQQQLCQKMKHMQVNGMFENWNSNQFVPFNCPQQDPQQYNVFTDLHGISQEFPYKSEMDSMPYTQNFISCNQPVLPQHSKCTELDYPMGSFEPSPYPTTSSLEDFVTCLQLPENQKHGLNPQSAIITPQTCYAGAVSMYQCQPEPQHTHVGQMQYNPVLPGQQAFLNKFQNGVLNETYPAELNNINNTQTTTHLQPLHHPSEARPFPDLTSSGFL
Method in brief: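 A multiplexed format paired cell viability (CellTiter-Fluor fluorescence) with AhR-dependent luciferase output (ONE-Glo luminescence) in the same wells of HepG2 DRE-luc cells after 24 h compound exposure at 37C.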

Row | Compound | Potency [1] | Potency [2] | Potency [3] | Potency [4] | Potency [5] | Potency [6] | Potency [7] | Potency [8] | outcome [9] | Potency [10] | Potency [11] | Potency [12] | Potency [13] | outcome [14] | Potency [15] | outcome [16] | Potency [17] | Potency [18] | Potency [19] | Potency [20]
1 | CC(=O)OC(c1ccccc1)C(Cl)(Cl)Cl (centres undefined) | inactive | inactive | inactive | inactive | inactive | inactive | inactive | inactive | inactive | inactive | inactive | inactive | inactive | inactive | inactive | inactive | – | – | – | –
2 | COc1cc(CC#N)cc(OC)c1OC | – | – | – | inactive | inactive | inactive | inactive | inactive | – | inactive | – | – | – | – | inactive | inactive | inactive | inactive | – | –
3 | CCCN(CCOc1c(Cl)cc(Cl)cc1Cl)C(=O)n1ccnc1 | inactive | inactive | inactive | inactive | – | – | inactive | inactive | – | inactive | inactive | inactive | inactive | inactive | inactive | – | inactive | – | – | –
4 | O=C(O)c1ccc(=O)[nH]c1 | – | – | – | – | inactive | – | inactive | inactive | – | inactive | – | – | inactive | – | inactive | – | inactive | inactive | – | –
5 | CCC1CCC(=O)O1 (centres undefined) | – | inactive | – | – | inactive | – | inactive | inactive | – | inactive | inactive | – | inactive | – | inactive | inactive | inactive | – | – | –
6 | CC(C)(C)CC(C)(C)c1ccc(O)cc1 | inactive and 30.6 µM (active) | – | – | inactive | – | 30.6 µM (active) and inactive | 54.9 µM (active) and 29.8 µM (active) | 34.7 µM (active) | inactive | 27.5 µM (active) | inactive | – | 54.8 µM (active) and inactive | inactive | 49 µM (active) | inactive | – | – | – | –
7 | CCCN(CCC)C(=O)Cc1c(-c2ccc(Cl)cc2)nc2ccc(Cl)cn12 | inactive | inactive | inactive | inactive | – | inactive | inactive | inactive | inactive | inactive | inactive | – | inactive | inactive | inactive | – | inactive | – | – | –
8 | CCCSP(=S)(OCC)Oc1ccc(SC)cc1 (centres undefined) | inactive | inactive | inactive | inactive | inactive | – | inactive | inactive | – | inactive | – | inactive | inactive | inactive | inactive | inactive | – | inactive | inactive | –
9 | CN1C(=O)CN=C(c2ccccc2)c2cc([N+](=O)[O-])ccc21 | – | inactive | inactive | inactive | inactive | inactive | inactive | inactive | – | inactive | inactive | – | inactive | – | inactive | – | inactive | – | inactive | inactive
10 | CC[N+]1(CCOC(=O)C(O)(c2ccccc2)c2ccccc2)CCCCC1 | inactive | inactive | inactive | inactive | – | inactive | inactive | inactive | inactive | inactive | inactive | inactive | inactive | inactive | inactive | – | – | inactive | inactive | –
11 | COc1ccc2c(c1OC)C(=O)O[C@H]2[C@@H]1c2cc3c(cc2CCN1C)OCO3 | inactive | inactive | inactive | inactive | inactive | – | inactive | inactive | inactive | inactive | inactive | – | inactive | – | inactive | – | inactive | – | inactive | –
12 | O=C(O)CCCOc1ccc(Cl)cc1Cl | – | inactive | – | inactive | inactive | inactive and 27.8 µM (active) | inactive | inactive | – | inactive | – | – | – | – | inactive | – | inactive | – | – | –
13 | CCOC(C(=O)OCCN(C)C)(c1ccccc1)c1ccccc1 | – | – | – | inactive | inactive | inactive | inactive | inactive | – | inactive | – | inactive | inactive | inactive | inactive | inactive | inactive | inactive | – | –
14 | CCCCCCCCCCCCCCCl | inactive | inactive | inactive | inactive | inactive | – | inactive | inactive | inactive | inactive | inactive | – | inactive | – | inactive | inactive | inactive | inactive | – | –
15 | CCC(=O)O[C@@H]1C=C2CCC3C(CCC4(C)C3CC[C@@H]4OC(=O)CC)C2CC1 (some centres undefined) | – | – | – | inactive | inactive | inactive | inactive | inactive | inactive | inactive | inactive | – | inactive | – | inactive | inactive | inactive | – | – | –
16 | C=CCc1ccc(OC(=O)Cc2ccccc2)c(OC)c1 | inactive | inactive | inactive | inactive | inactive | inactive | inactive | inactive | – | inactive | – | – | inactive | – | inactive | inactive | – | – | – | –
17 | O=C(N/N=C/c1ccc([N+](=O)[O-])o1)c1cc([N+](=O)[O-])cc([N+](=O)[O-])c1O | – | 29.8 µM (active) | inactive | inactive | – | inactive | inactive | inactive | inactive | inactive | inactive | inactive | inactive | inactive | inactive | inactive | inactive | inactive | – | –
